From the OligoGym collection
Also: reference of the scale not given here.

These sequences were tested against DPP9 (assay: pooled miR-30 sensor sort-seq; sequence = guide strand). Settings: shRNA.
Sequence TTATAAAAGAATAAGAATCGAC has a sensor-assay potency score (higher = more potent) of -0.653.
For TAGAGGAGGGAGTTCTCTCGGC, the sensor-assay potency score (higher = more potent) was -0.587.
Work on ATGTCATGAACATTGATCCAGA yielded a sensor-assay potency score (higher = more potent) of -1.2.
TTTGAAGGAGTTATTCACCAGC showed a sensor-assay potency score (higher = more potent) of -0.354.
TTAATGTGTCTACTTCTTCCAC was tested, and the sensor-assay potency score (higher = more potent) was -0.494.
With TAATGTGTCTACTTCTTCCACG the sensor-assay potency score (higher = more potent) was 0.224.
With TCGCTGTGGAAGTCGTAGGAGG the sensor-assay potency score (higher = more potent) was -1.41.
Work on ATGAACATTGATCCAGACGTTG yielded a sensor-assay potency score (higher = more potent) of -1.33.
With TCTTCCTTTCTTCTAGCGCAGG the sensor-assay potency score (higher = more potent) was -1.35.
AATACTGTGTCTCTCGTTGGGG showed a sensor-assay potency score (higher = more potent) of 0.209.
TTATTCACCAGCTGCACCTGGG showed a sensor-assay potency score (higher = more potent) of -0.396.
In the case of TAGCTGACCACGTAGAGGTGGT, the sensor-assay potency score (higher = more potent) was -0.544.

What follows are sequences tested against DPPA5 in the same assay as above. Settings: shRNA.
TTCGAGATCCGTCCGGGCCGAA was tested, and the sensor-assay potency score (higher = more potent) was -1.6.
For TGGAGCATCCACTTGGTCCGGA, the sensor-assay potency score (higher = more potent) was -0.524.
With TTGAGCATCCCTCGCTCCTGGC the sensor-assay potency score (higher = more potent) was -0.972.
TTCGGGAACTTTCACCCACGGC showed a sensor-assay potency score (higher = more potent) of -1.56.
Sequence TGTAAGGGATTCGAGATCCGTC has a sensor-assay potency score (higher = more potent) of -0.0102.
TAAACCACGACCTCGGTGAGGT was tested, and the sensor-assay potency score (higher = more potent) was -0.536.
ATGGACTGGAGCATCCACTTGG showed a sensor-assay potency score (higher = more potent) of -0.436.
TTTCAGGTCTTCGGGAACTTTC gave a sensor-assay potency score (higher = more potent) of -1.57.
Work on TTTGAGCATCCCTCGCTCCTGG yielded a sensor-assay potency score (higher = more potent) of -0.61.
In the case of AGGGATTCGAGATCCGTCCGGG, the sensor-assay potency score (higher = more potent) was -0.916.
Sequence TCTTCGGGAACTTTCACCCACG has a sensor-assay potency score (higher = more potent) of -0.874.
